Results published in ChEMBL document CHEMBL3988442, “University of Dundee, Small-Polar-MMV Screening Library” (2021).
Among all 48,000 compounds or so, about 13,000 (27%) showed an effect of 50% or more. The list shows a part of the results.

System: Wolbachia pipientis
Test: Anti-Wolbachia Cell-Based Screen
Assay type: functional
Parameters: scale not given: in the data most compounds retested in dose-response had high values
Details: 5 µM

Compound	Percent Effect [%]
Cc1ccc(N2CCOC(C)(C(=O)N(C)C)C2)nn1 (stereo not given)	160
CCOc1cccc(NS(=O)(=O)c2cc(C)c(C(=O)O)s2)c1	-3.705
CC1CN(C(=O)CN(Cc2ccco2)Cc2cccs2)CCO1 (stereo not given)	127.8
Cl.O=C(NC[C@@]1(COc2cnccn2)C[C@@H](O)[C@@H](O)C1)C1CCCC1	-8.405
N#Cc1cc(C#N)c(SCCC(=O)Nc2ccc(F)cc2)nc1N	-13.62
CCN(C(=O)c1nc2c(s1)CCCN2S(C)(=O)=O)C(C)C	111.8
Cc1noc(C(C)C)c1C(=O)NCc1cccc(N(C)C)c1	-0.3759
CC(C)c1ncncc1C(=O)N1CCN(Cc2ccccn2)CC1	108.4
Cc1ccccc1C1(C(=O)NCCN2CCCC2)CCOCC1	3.645
COc1ccccc1CC1CCCN(CCC(N)=O)C1 (stereo not given)	-12.09
CC(C)C1CN(C(=O)c2cc(=O)[nH]c(=O)[nH]2)CCCN1CC1CC1 (stereo not given)	26.13
CCOCc1nc(N2CCOCC2)sc1C(=O)NCc1ccco1	132.8
COc1ccc([C@@H]2CN(C(=O)CCCc3cn[nH]c3)C[C@H]2N(C)C)cc1	-10.76
CCOc1ccc(-c2c(-c3ccccc3)ncn2C2CCNC2)cn1 (stereo not given)	5.482
CNC(=O)C1CCCN(C(=O)OC)C1 (stereo not given)	-23.89
CCc1nc(CN(CCc2ccccc2)C2CCN(C)CC2)no1	22.84
O[C@H]1CC[C@@H](Cc2cc(-c3ccccn3)on2)O[C@@H]1CNCC1CC1	8.949
OCC1(CC2CC2)CCCN(Cc2cnc(N3CCOCC3)nc2)C1 (stereo not given)	1.203
COCCS(=O)(=O)Cc1nnnn1-c1ccccc1	8.083
CC(NC(=O)N(C)CCCOc1ccc(F)cc1)c1nncn1C (stereo not given)	8.721
CN(C)Cc1ccc(C2CCCCN2C(=O)c2cc(=O)[nH]c(=O)[nH]2)cc1 (stereo not given)	-0.1381
NC(=O)C1CCN(CC(=O)NCCn2cc(Cl)cn2)CC1	-2.539
COc1ccc(CNC(=O)N2CCC(Cc3cnn(C)c3)C2)cc1C (stereo not given)	-1.04
CCOc1cc(C)nc(N2CCN(C(=O)c3ccc[nH]3)CC2)n1	-4.872
Cn1cccc1C(=O)N[C@@H]1CN(S(C)(=O)=O)[C@@H]2COC[C@@H]21	-0.3534

Compound	Percent Effect [%]
O=C(Nc1cccnc1)NC1CCN(c2ccccc2OC(F)F)C1 (stereo not given)	-19.82
O=C(NCCNS(=O)(=O)c1ccc(C(F)(F)F)cc1)c1ccoc1	7.368
O=C(c1cccs1)N1CC[C@@H]2[C@H]1CCC(=O)N2c1ccccc1	4.251
CC(C)(C)n1ncc2c(=O)n(CC(=O)NCc3ccccc3)cnc21	3.953
CNc1ccnc(N2C[C@@H]3CC[C@H](C2)N(CCOC)C3=O)n1	-5.532
O=C(CSCC1CC1)N1C[C@@H]2CC[C@H](C1)N(Cc1ccccn1)C2=O	4.164
CC(C)c1ncc2c(n1)CN(Cc1nc(-c3ccoc3)no1)CC2	-5.396
O=C(Nc1ccc(Cl)cn1)C1CCN(CCc2ccccn2)CC1	5.331
COCc1noc(CCNc2nc(CC3CC3)nc3c2CCNCC3)n1	-2.883
CCNC(=O)[C@@H]1C[C@@H](N)CN1Cc1ccc(Sc2ccc(C)cc2)o1	5.501
O=S(=O)(C1CC1)N1CCCC2(COCCN(c3nncs3)C2)C1 (stereo not given)	1.243
O=C(NCC(F)(F)F)NC1CCCc2c1cnn2CCO (stereo not given)	2.681
Cc1cc(N2CCOC(C(F)(F)F)C2)nc(-c2ccccc2O)n1 (stereo not given)	0.367
CNc1cc(CNC(=O)c2ccncc2)nc(-c2ccncc2)n1	109.4
COc1ccnc(N2CCN(C(=O)Cc3ccc(C)s3)CC2)n1	0.2283
CN(Cc1nnc(-c2ccco2)o1)CC1CCCN1c1cccnn1 (stereo not given)	6.587
CC(C)CC(CO)NS(=O)(=O)Cc1ccon1 (stereo not given)	92.95
O=C(Cc1cccs1)N1CCC2(CC1)COCCN2CC1CC1.O=C(O)C(F)(F)F	-7.1
O=C(NCc1cc(F)ccc1F)Nc1ccn(CC(F)F)n1	-16.02
Cc1ccc(NC2CCN(C(=O)COc3ccccc3)CC2)nn1	80.33
COCCN1CC[C@H](O)[C@@H]1Cc1ccccc1.O=C(O)C(F)(F)F	-7.454
COc1ccc(CNc2nc(C3CC3)no2)cc1OC	-4.91
CCC(=O)NCC(CC)Oc1cccc(F)c1 (stereo not given)	-9.029
CCOCCCn1c(NC(=O)c2cnc(C)s2)nc2ccccc21	27.94
Cc1cc(C)c2c(N3CCN(CCN4CCOCC4)CC3)ncnc2n1	8.578

Compound	Percent Effect [%]
c1ccc2oc(CN3CCCCC3Cn3cncn3)nc2c1 (stereo not given)	109.3
CC(C)c1noc(CCCC(=O)N2CCN(Cc3ccncc3)CC2)n1	9.979
Cc1csc(N2CCN(CCc3ccccn3)CC2C)n1 (stereo not given)	3.431
CC(NC(=O)CCCC(=O)c1cccs1)c1nnc2n1CCC2 (stereo not given)	92.19
OCCN1CCN(Cc2cc(Cl)cc3cccnc23)CC1	0.645
Cc1noc(CN(C)c2nc(-c3ccco3)nc3c2CCN(C)CC3)n1	89.77
CCC1CC(=O)NCc2nc3sc(C)cn3c21 (stereo not given)	11.81
COCCn1ccc(NCc2cc3cc(F)ccc3o2)n1	97.47
Cc1ccc(C(=O)N2CCN3C[C@H](Oc4cccc(F)c4)C[C@H]3C2)cn1.O=C(O)C(F)(F)F.O=C(O)C(F)(F)F	3.581
COc1ccc(C(=O)Nc2ccccc2C(C)C)c(OC)n1	169
Cc1cccc(NC2CCN(C(=O)Nc3ccc(F)c(F)c3)CC2)n1	86.81
Cc1cnc(C(=O)N2CCC3(CCN3Cc3ccc(F)cc3)C2)cn1.O=C(O)C(F)(F)F (stereo not given)	105.8
O=C(CCCn1cncn1)N1CCC2(CCCN(C3CCCC3)C2=O)C1 (stereo not given)	-21.81
Cc1ccc(-c2ncc(C(=O)N3CCC[C@H](N)C3)c(O)n2)cc1	4.793
CN(C)CCN(C)C[C@@H]1CN(Cc2cccc(O)c2)C[C@@H]1CO	-1.662
COc1ccc2ccccc2c1CNCC1CCS(=O)(=O)C1.Cl (stereo not given)	9.511
Cc1cnn(CC2CCN(CC(O)CN3CCC(C)CC3)CC2)c1 (stereo not given)	0.7757
COC1CN(C(=O)Cc2cccs2)CCC(=O)N(C)c2ccccc21 (stereo not given)	113.3
Cn1c2c(c(=O)n1C)CN(S(=O)(=O)c1cccs1)CCC2	-5.821
c1cncc(-c2nnc(C3(c4ccc5c(c4)OCO5)CCOCC3)o2)c1	0.6275
Cc1ccc(NS(=O)(=O)c2cc3c(c(C(=O)O)c2)OCCO3)c(F)c1	-7.996
Cc1cc2ncn(C[C@]3(O)CCCN4CCCC[C@@H]43)c2cc1C	111.8
CC(=O)Nc1ccc(S(=O)(=O)Nc2c(F)cccc2F)cc1	12.85
Cn1cc(C(=O)Nc2ccc(CC(=O)NC3CC3)cc2)nn1	-0.7616
CC(=O)c1ccc(N2CCN(C(=O)c3cc(C(C)C)nn3C)CC2)cc1	-2.718

Compound	Percent Effect [%]
O=C(NCC(O)c1cccc(O)c1)C1CCN(C2CCCCC2)CC1 (stereo not given)	-14.15
C[C@@H]1CN(CCOc2ccc(Cl)cc2)CC[C@@]1(O)C1CCOCC1	95.64
CNC(=O)C1CCCN(C(=O)NCCC2Cc3ccccc3C2)C1 (stereo not given)	-25.4
O=C(c1coc(COc2ccccc2F)n1)N1CCC[C@H]1CO	111.3
CCN1CCN(CC(O)c2ccc(OC(F)(F)F)cc2)CC1 (stereo not given)	1.039
CCS(=O)(=O)c1ccc2oc([C@H]3CCN(Cc4cccnc4)C3)nc2c1	-5.049
Fc1cccc(-n2nc(C3CC3)nc2CCn2cnnn2)c1	-8.194
COc1c(C)cnc(CN2CCC(N(C)C(C)C(N)=O)CC2)c1C (stereo not given)	-8.935
COC(=O)CNC(=O)C1(NC(=O)c2ccc3[nH]ncc3c2)CCCC1	5.444
Cc1cn2c(=O)c(-c3ccnc(N(C)C4CCCCC4)n3)cnc2s1	84.88
CC(C)C(=O)Nc1cccc(CNC(=O)CSCc2ccccn2)c1	119.7
O=C(NCc1ccc(Cl)s1)c1ccc(N2CCOC2=O)cc1	-4.831
COCCN1Cc2ccnn2CC(COCc2cccnc2)C1 (stereo not given)	-11.51
Cc1cc(Cl)ccc1-n1ncc(C(=O)N(C)CCc2ccccn2)c1N	185.4
CN(C)CCN1CCC2(CCN(C(=O)c3cccnc3)CC2)C1=O	114
CC(C)c1ccc(CS(=O)(=O)Cc2nc(N)nc(N(C)C)n2)cc1	-6.914
Cc1nonc1C(=O)N1CCc2c(ncn2CCc2ccccc2)C1	7.043
CC(CNC(=O)c1cccc(C#N)c1)N1CCc2ccccc21 (stereo not given)	-2.298
CSc1[nH]c(=O)c(C(=O)N2CCCC2C2CCCC2)cc1C#N (stereo not given)	90.55
CCc1n[nH]c(C2CN(C(=O)c3cc4c(s3)CCCC4)CCO2)n1 (stereo not given)	-2.74
COCCN1CCCC1c1nccnc1Nc1ncc(C)s1 (stereo not given)	100
CCCN1CC2(CCN(C)CC2)CC1C(=O)NCCn1nc(C)nc1C (stereo not given)	-19.15
CNC(=O)[C@@H]1C[C@H](N)CN1Cc1cc2cc(OC)ccc2nc1O	8.618
CC(C)NC(=O)c1noc2c1CN(Cc1cnn(C)c1)CC2	212.5
CN(Cc1ccncc1)C(=O)Nc1cnn(CC(N)=O)c1	-7.922
